Screening results (PubChem BioAssay)
HCV inhibitor: HCV inhibition; Huh7.5.1 HCVcc-Cre infection, luciferase reporter, 44 h; Potency, µM (top dose mostly 41.8 µM), for the others: top-dose activity change, negative = inhibition, hits mostly inhibitors; actives 3.4% (n = 340,000); note: % is set by controls: 0 for no effect and ±100 for the full control effect
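After 44 h co-culture of compound, cells and HCVcc-Cre (~0.5 moi), substrate is added for 15 min at room temperature and luciferase measured over 15 sec. Cells were seeded at 1,000/well and pre-cultured 4 h.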
VACV mCherry inh: inhibitors of vaccinia virus infection (mCherry reporter signal). Vaccinia virus mCherry reporter infection, fluorescence. actives 0.63% (n = 310,000). AID 720579. Potency, µM (titrated, usually from 36.5 µM), for inactives: at the top dose activity change, negative = inhibition, actives largely listed as inhibitors; calls by dose curve; tested in A549 cells; note: % is set by controls: 0 for no effect and ±100 for the full control effect; nearly all actives have a fitted effect of over 35% in size
MARV entry inh: blocks Marburg virus binding to or entry into cells; Marburg virus pseudotyped entry inhibition, cell reporter; Potency, µM (top dose mostly 37.8 µM), inactives show at the highest dose activity change, negative = inhibition, most hits filed as inhibitors; AID 540276; actives 1.8% (n = 300,000); calls by dose curve; tested in HEK293 cells; note: % is set by controls: 0 for no effect and ±100 for the full control effect
LASV entry inh: inhibitors of Lassa virus binding or cell entry; Lassa virus pseudotype entry inhibition, cell reporter; AID 540256; actives 1.2% (n = 300,000); Potency, µM (titrated, usually from 37.9 µM), for inactives: at the highest dose activity change, negative = inhibition, usual class: inhibitors; calls by dose curve; tested in HEK293 cells; note: % is set by controls: 0 for no effect and ±100 for the full control effect; nearly all actives have a fitted effect of over 50% in size
VACV Venus inh: inhibitors of vaccinia virus (Venus reporter); Vaccinia virus Venus reporter expression, fluorescence; Potency, µM (series often up to 36.5 µM), for inactives: at the top dose activity change, negative = inhibition, usual class: inhibitors; actives 0.46% (n = 330,000); AID 720580; calls by dose curve; tested in A549 cells; note: % is set by controls: 0 for no effect and ±100 for the full control effect; nearly all actives have a fitted effect of over 30% in size
FMDV inh: antivirals against foot and mouth disease virus | actives 1.2% (n = 410,000) | AID 1159524 | FMDV antiviral cell-based qHTS | Potency, µM (doses to about 57.9 µM), without a hit: at the highest dose activity change, negative = inhibition, hits mostly inhibitors; calls by dose curve; tested in HEK293T cells; note: read-out not given here; % is set by controls: 0 for no effect and ±100 for the full control effect; nearly all actives have a fitted effect of over 45% in size
HCV confirm: confirmation of hepatitis C virus inhibitors. shares compounds with HCV inhibitor. HCVcc-Cre infectious virus cell assay, luciferase, inhibition. Potency, µM (doses to about 41.8 µM), for inactives: top-dose activity, negative = inhibition, hits mostly inhibitors. actives 78% (n = 640); note: nearly all actives have a fitted effect of over 80% in size
HCV cytotox: toxic to HCV host cells, flagging false HCV inhibitors | shares compounds with HCV inhibitor | HCV host cell line cytotoxicity counterscreen | Potency, µM (titrated, usually from 41.8 µM), inactives show at the top dose activity change, negative = cytotoxicity, hits mostly inhibitors | actives 22% (n = 640) | AID 720576;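 note: 44 h compound exposure; % is set by controls: 0 for no effect and ±100 for the full control effect; nearly all actives have a fitted effect of over 55% in size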
The depositor's hits bear a star; i = inactive; ? = inconclusive; . = no result given; [ ] = dose if it differs, or a comment. Only some compounds are listed: those with a hit (about 5.3% of all), similar ones and a draw of the others. Unless noted, calls come from the whole dose curve; as a rule, active = well fitted curve in the direction sought with a large enough effect; inconclusive = small, poorly fitted or top-dose-only effect, or another doubt; inactive = no such curve, though single readings can be large; an effect the other way counts as inactive or inconclusive. Potency is the fitted concentration of half-maximal effect.

SMILES	HCV inhibitor	VACV mCherry inh	MARV entry inh	LASV entry inh	VACV Venus inh	FMDV inh	HCV confirm	HCV cytotox
COc1ccc2nc(C)cc(SCC(=O)N/N=C/c3ccc(O)c(O)c3)c2c1	?	-25.9%	?	-5.8%[46.1 µM]	-6.5%	?	.	.
COc1cc(OC)cc(C(=O)Nc2nc(-c3ccccc3)c(-c3ccccc3)o2)c1	7.08µM*	.	20.6µM*	?	.	-25.1%	12.5µM*	8.9%
O=C(c1cccc(F)c1F)N1CCOc2ccc(CN3CCC(Oc4cccnc4)CC3)cc2C1	.	10.6%	.	.	-4.3%	-18.8%	.	.
CCN(CC(=O)Nc1ccc([N+](=O)[O-])cc1OC)c1ccccc1	3.16µM*	-7.7%	?	?	3.8%	.	14.1µM*	-14.9%
C=C(C#Cc1ccc(OC)cc1)CCN1C=C(C(=O)OCC)C(c2ccccc2)NC1=O (centres undefined)	.	.	6.4%[14.2 µM]	?	.	.	.	.
CC1(C)Oc2ccc3ccc(=O)oc3c2-c2cn[nH]c21	7.08µM*	.	-17.2%	?	?	6.3%	?	?
O=C(NC1(C(F)(F)F)C(=O)Nc2c1c(=O)[nH]c(=O)n2-c1ccc(Cl)cc1)c1ccccc1F (centres undefined)	.	-16.0%	.	-9.6%[46.1 µM]	-5.4%	-12.2%	.	.
COc1cc(Cl)c(C)cc1NC(=O)CC(c1ccc(F)cc1)N1Cc2ccccc2C1=O (centres undefined)	.	-23.7%	.	2.6%[46.1 µM]	-26.1%	-13.8%	.	.
CN1C(=O)c2ccc(C(=O)NC3CCCCC3)cc2C1=O	-3.9%	-14.8%	?	16.5%	-0.3%	54.2%	.	.
COC(=O)C1=C(c2ccc3ccccc3c2)C[C@@H]2CC[C@H]1N2C(=O)N1CCCCC1	7.94µM*	-15.4%	.	.	?	?	11.2µM*	11.2µM*
CC1CCCCN1CCNc1nc(=S)[nH]c2ccccc12 (centres undefined)	3.55µM*	i	-2.6%	-5.1%	-9.8%	17.1%	-5.9%	-20.6%
CC(=O)N1CCN(Cc2nc3cc(NC(=O)c4ccc(Cl)cc4)ccc3n2C)CC1	3.55µM*	-7.3%	-18.9%	-17.3%	-22.4%	?	14.1µM*	22.3µM*
O=C(NCCS(=O)(=O)N1CCN(c2ccccc2)CC1)C12CC3CC(CC(C3)C1)C2	.	-20.0%	.	.	?	?	.	.
COc1ccc(/C=N\NC(=O)c2ccccc2[N+](=O)[O-])cc1COc1c(F)c(F)c(F)c(F)c1F	2.51µM*	-29.6%	?	-14.7%	-24.9%	-24.1%	12.5µM*	-20.4%
CN1CCN(S(=O)(=O)c2ccc(N(C)Cc3ccc(C(F)(F)F)cc3)c([N+](=O)[O-])c2)CC1	3.16µM*	-22.9%	10µM*	?	?	?	14.1µM*	28µM*
CC1CC(C)C(=O)C(C(CC2CC(=O)NC(=O)C2)OC(=O)CC(=O)c2ccccc2)C1 (centres undefined)	5.01µM*	3.98µM*	?	?	1.78µM*	-24.1%	12.5µM*	25.7%
COC(=O)C1=C(c2ccc(-c3ccccc3)c(F)c2)C[C@@H]2CC[C@H]1N2C(=O)N1CCOCC1	3.55µM*	-29.1%	.	.	-29.8%	?	7.91µM*	7.05µM*
Cn1c(=O)c2c(nc(N3CCNCC3)n2Cc2ccccc2Cl)n(C)c1=O	8.2%	i	17.0%[46.1 µM]	-4.8%	3.7%	-7.6%	.	.
O=C1OCCN1C(=O)[C@H]1[C@H](c2ccc([N+](=O)[O-])cc2)C(c2ccc(F)cc2)=NN1c1ccc(Br)cc1	-56.2%	-18.9%	.	.	-3.8%	-18.7%	?	26.2%
O=C(CN1C(=O)NC2(CCCCCC2)C1=O)c1cccs1	-15.6%	i	-1.0%	13.1%	-16.7%	5.5%	.	.
CCc1ccc(NC(=O)Cn2c(SCc3ccc(C)cc3)nc3ccncc32)cc1	.	-21.4%	.	.	-20.7%	.	.	.
CC(=O)N1CCc2c(sc3c2c(=O)n(Cc2ccccc2)c(=O)n3Cc2ccccc2Cl)C1	.	-29.7%	-22.9%[46.1 µM]	.	-22.0%	?	.	.
COc1cc(-c2nnc(-c3ccccc3)o2)cc(OC)c1OC	?	-1.1%	?	?	-17.6%	-16.3%	14.1µM*	12.1%
COc1ccc(CNC(=O)C(=O)Nc2c3c(nn2-c2ccccc2)CSC3)cc1	.	?	.	?	-27.6%	-21.4%	.	.
Cc1ccccc1NC(=O)CSc1nc2ccccc2c(=O)n1C	3.16µM*	-13.0%	-29.2%	0.0%	-16.4%	?	8.87µM*	14.1µM*
SMILES	HCV inhibitor	VACV mCherry inh	MARV entry inh	LASV entry inh	VACV Venus inh	FMDV inh	HCV confirm	HCV cytotox
COc1ccc2[nH]c3c(c2c1)CCN1C(=O)C(CC(=O)NCCC2=CCCCC2)C[C@H](C(=O)N2CCOCC2)[C@@]31C (some centres undefined)	?	-27.8%	.	.	?	-9.5%	.	.
O=C(NC(Nc1nc2ccc([N+](=O)[O-])cc2s1)(C(F)(F)F)C(F)(F)F)c1cccnc1	4.47µM*	.	?	?	.	2.82µM*	2.5µM*	7.05µM*
O=C(Nc1ccc(Cl)cc1)N1CCC(c2nc(-c3cccs3)no2)CC1	?	.	-5.1%	-2.3%	.	0.0%	.	.
CN1CCN(/N=C/c2ccc(Cl)c(Cl)c2)CC1	?	i	?	?	-15.1%	36.9%	?	-18.2%
O=C(O)c1cccs1	.	-10.9%	.	.	-3.6%	.	.	.
COCCC1CCCCN1Cc1nc(N2CCCCC2)c2cc(OC)c(OC)cc2n1 (centres undefined)	.	-14.7%	.	.	-1.4%	-3.3%	.	.
O=C(Nc1ccc(F)cc1F)N1CCCN(c2ccc(C(F)(F)F)cn2)CC1	5.01µM*	?	?	-11.1%	?	?	5.6µM*	7.91µM*
CCCS(=O)(=O)N1CC(=O)N(c2cc(C)cc(C)c2)C(C)(C(=O)NC2CCCCCC2)C1 (centres undefined)	.	-12.5%	.	28.9%[46.1 µM]	-8.0%	12.2%	.	.
CC(=O)O[C@@]12CO[C@@H]1C[C@H](O)[C@@]1(C)C(=O)[C@H](O)C3=C(C)[C@@H](OC(=O)[C@H](O)[C@@H](NC(=O)OC(C)(C)C)c4ccccc4)C[C@@](O)([C@@H](OC(=O)c4ccccc4)[C@H]21)C3(C)C	.	i	.	.	?	.	.	.
COc1cccc(C2/C(=C(\O)c3ccc4c(c3)OCCO4)C(=O)C(=O)N2Cc2cccnc2)c1 (centres undefined)	8.2%	-4.8%	3.1%[46.1 µM]	?	-1.5%	-1.9%	.	.
CCN(C(=O)CSc1nc2ccccc2[nH]1)c1ccccc1	.	-17.5%	8.9%[46.1 µM]	.	-10.2%	-5.4%	.	.
Cc1nn(C)c(C)c1NC(=O)CCSc1nc(-c2ccco2)cc(C(F)(F)F)n1	3.98µM*	.	-17.8%	-9.4%	-21.8%	0.0%	?	-22.5%
CCc1nnc(NC(=O)c2ccc(OC)cc2OC)s1	8.91µM*	-1.8%	?	?	-8.1%	.	-19.3%	-31.8%
CC(C)c1onc(C(=O)N2CCN(c3ccccc3)CC2)c1[N+](=O)[O-]	9.1%	.	.	.	.	?	.	.
